From PubChem BioAssay AID2101 (National Center for Advancing Translational Sciences (NCATS), 2009)
Screen size: about 330,000 compounds; about 300 (0.091%) were called active. Not shown: some 4% with an inconclusive outcome. The sample as a whole holds a higher share of actives than the screen did. A number with no mark means an inactive call. Calls follow the shape of the dose curve; as a rule, active = well fitted inhibition curve with a large enough effect; inconclusive = small, poorly fitted or top-dose-only effect, or effect the other way, or another doubt; inactive = no such curve, though single readings can be large or run the other way.

Each compound was assayed against Lysosomal acid glucosylceramidase (Homo sapiens) (UniProt P04062) (assay: qHTS Assay for Inhibitors and Activators of N370S glucocerebrosidase as a Potential Chaperone Treatment of Gaucher Disease). Settings: N370S GC spleen homogenate, 4MU-glucoside fluorescence; series mostly up to 59.4 µM; activity change, negative = inhibition: at the top concentration.
Description: NIH Chemical Genomics Center [NCGC]
NIH Molecular Libraries Probe Production Centers Network [MLPCN]
Assay Submitter (PI): Wei Zheng
Glucocerebrosidase (GC) catalyzes the hydrolysis of beta-glucocerebroside to glucose and ceramide in lysosomes. Mutations in the glucocerebrosidase gene result in Gaucher disease, an autosomal recessive lysosomal storage disorder. Many of the mutations encountered in patients with Gaucher disease are missense alterations that may cause misfolding, decreased stability and/or mistrafficking of this lysosomal protein. […] These inhibitors include iminosugar analogs and three non-iminosugar inhibitors identified from a previous HTS of 62,000 compounds with the wild type recombinant enzyme. However, the enhancement of enzyme activity by the chaperone action of an enzyme inhibitor must be balanced against the direct inhibition of the enzyme. An enzyme activator could also function as a chaperone by binding to the enzyme and helping to correct its misfolding and mistrafficking. While activators for GC have not yet been identified, they may have better therapeutic potential than inhibitors. Therefore the discovery and development of chemical activators may provide a new strategy for the chaperone therapy.
We have optimized a new assay using N370S mutant GC derived from the spleen of a Gaucher patient. […] In addition, the MLPCN compound library has expanded, which increases the chance of finding new and better probes.
NCGC Assay Protocol Summary:
This is a fluorogenic enzyme assay with 4-methylumbelliferyl-beta-D-glucopyranoside as the substrate and N370S glucocerebrosidase from human spleen homogenate as the enzyme preparation. Upon the hydrolysis of this fluorogenic substrate, the resulting product, […] which can be detected by a standard fluorescence plate reader. Data were normalized to the controls for basal activity (without enzyme) and 100% activity (with enzyme). The AC50 values were determined from concentration-response data modeled with the standard Hill equation.
Assay buffer: 50 mM citric acid (titrated with potassium phosphate to pH 5.0), 100 mM potassium chloride, 10 mM sodium chloride, 1 mM magnesium chloride, 0.01% Tween-20.
1536-well assay protocol:
(1) Add 2 ul/well of spleen homogenate (27 ug final)
(2) Add 23 nL compounds in DMSO solution. The final titration was 0.5 nM to 58 uM.
(3) Add 2 ul of substrate (1 mM final)
(4) Incubate at 37C for 40 min.
(5) Add 2 ul stop solution (1M NaOH and 1M Glycine mixture, pH 10)
(6) Detect the assay plate in a ViewLux plate reader (PerkinElmer) with Ex=365 nm and Em=440nm.
Keywords: Glucocerebrosidase, beta-glucosidase, Gaucher Disease, pharmacological chaperone, chaperone therapy, high throughput screening, glucocerebrosidase inhibitor, MLSMR, MLSCN, NIH Roadmap, qHTS and NCGC
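For activity change, negative = inhibition in this document: 0% = full enzyme activity and -100% = no enzyme basal.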
Potency is read from the fitted curve at half-maximal effect.

Row | SMILES | activity change, negative = inhibition | Potency
1 | NCCC(=O)c1ccccc1N | 2.36% | –
2 | CN1CCc2nc(-c3ccccc3)c(-c3ccccc3)cc2C1 | -2.21% [at 12.8 µM] | –
3 | CC(C)C(NC(=O)c1c(F)cccc1F)C(=O)NCc1ccncc1 (stereo not drawn) | -1.03% | –
4 | c1ccc(Oc2ccccc2)cc1 | 22.7% | –
5 | C[C@H]1CC[C@H](C(=O)O)N[C@@H]1c1ccc(C#Cc2ccccc2)cc1 | 5.48% [at 12.8 µM] | –
6 | CCNc1ncc2ncc(=O)n(Cc3cccc(OC)c3)c2n1 | 26.5% | –
7 | O=C(CN1CCCSc2ccccc21)N1CCN(S(=O)(=O)c2ccccc2)CC1 | 2.06% | –
8 | S=C(NCCCc1cnc[nH]1)NCCCN(Cc1ccc(Cl)c(Cl)c1)c1ccc(Br)cn1 | – | 1 µM (active)
9 | O=S(=O)(Nc1ccc2nc(N3CCOCC3)sc2c1)c1ccccc1 | -0.448% | –
10 | Cc1occc1-c1nnc(SCC(=O)NC2(C#N)CCCC2)n1C | -17.2% | –
11 | Cc1nc2cc(-c3ccc(F)cc3)nn2c(N2CCOCC2)c1C | 3.61% | –
12 | COc1cc2c(cc1OC)CN(C(C)C(=O)Nc1cccc(S(=O)(=O)N3CCOCC3)c1)CC2 (stereo not drawn) | -1.61% | –
13 | COc1cccc([C@H]2Oc3ccc(OC)cc3/C(=N\OCC[C@@H]3C=C[C@H](OC(C)=O)[C@H](COC(C)=O)O3)[C@@H]2O)c1 | 10.4% [at 12.8 µM] | –
14 | Cc1cc(C)cc(C#CC2C=CC(Oc3ccc(C4CCCC4)cc3)C(CO)O2)c1 (stereo not drawn) | 7.35% [at 12.8 µM] | –
15 | O=C1C2C(c3ccccc3)CC=CC2C(c2ccoc2)N1Cc1ccccc1 (stereo not drawn) | 1.22% | –
16 | Cc1cc(C)c(C#N)c(SCC(=O)N(CC(C)C)C2CCS(=O)(=O)C2)n1 (stereo not drawn) | -3.33% | –
17 | COCCNc1nc(-c2ccccc2)nc2c1oc1ccccc12 | inactive | –
18 | Nc1nc2c(ncn2[C@@H]2O[C@H](COP(=O)(O)OP(=O)(O)OP(=O)(O)O)[C@@H](O)C2O)c(=O)[nH]1 (stereo partly drawn) | 9.3% | –
19 | CC/C=C/C/C=C/C/C=C/CCCCCCCC(=O)OCC | -5.39% | –
20 | COC(=O)C(C(=O)OC)[C@@H]1CCCC(=O)C1 | 8.05% [at 12.8 µM] | –
21 | OC[C@H]1O[C@@H](n2cnc3c(NC4CCCC4)ncnc32)[C@H](O)[C@H]1O | 1.48% | –
22 | Cc1ccc(NC(=O)CCC(=O)N2CCC(c3ccccc3)=N2)cc1S(=O)(=O)N1CCCCC1 | 2.1% | –

Row | SMILES | activity change, negative = inhibition | Potency
23 | CC(C)(Oc1ccc(Cl)cc1)C(=O)OCC(=O)NCCc1ccc(S(N)(=O)=O)cc1 | -2.49% | –
24 | COC(=O)CCc1ccccc1S(=O)(=O)N(CCC(=O)OC)Cc1ccccc1 | 4.9% | –
25 | CCOC(=O)C1=C(C)NC2=C(C(=O)CC(C)(C)C2)C1c1ccsc1 (stereo not drawn) | 0.443% | –
26 | O=C(COc1ccccc1O)NC1CCCC1 | -4.6% | –
27 | CC(O)[C@@H](N)C(=O)O (stereo partly drawn) | 0.968% | –
28 | CCN(CC)S(=O)(=O)c1ccc(CNC(=O)CN2C(=O)NC3(CCc4ccccc43)C2=O)cc1 (stereo not drawn) | 1.57% | –
29 | CCCC(Cl)CCCC(Cl)CCC(Cl)CCC(Cl)CCC(Cl)CCCC(Cl)CCC (stereo not drawn) | -0.806% | –
30 | O=S(=O)(NC1CCN(S(=O)(=O)c2ccc3c(c2)OCCO3)CC1)c1c(F)cccc1F | -3.77% | –
31 | COc1ccc(-c2nc3c(c4c2C[C@H](c2ccccc2)OC4)CN(C(=O)C2CC2)CC3)c(C)c1 | -14.3% [at 12.8 µM] | –
32 | CCCC[C@H]1C(=O)N(c2ccccc2)N(c2ccc(O)cc2)C1=O | 11.4% [at 21.6 µM] | –
33 | CCCCC/C=C\C/C=C\C/C=C\CCCCC(=O)NCC(=O)O | -1.79% | –
34 | CN(CC(=O)Nc1cccc(F)c1)C(=O)CC1CCCC1 | 4.61% | –
35 | C/C=C(\C)C(=O)OC1C(OC(=O)C2(C)OC2C)c2cc3ccc(=O)oc3cc2OC1(C)C (stereo not drawn) | 3.71% | –
36 | O=C(c1cnccn1)N1CCC2(CCN(Cc3cc(C(F)(F)F)cc(C(F)(F)F)c3)CC2)CC1 | -12.7% | –
37 | C=C1/C(=C\C=C2\CCCC3(C)C2CCC3C(C)/C=C/C(O)C2CC2)CC(O)CC1O (stereo not drawn) | -4.51% | –
38 | O=C(CCNC(=O)c1ccc([N+](=O)[O-])cc1)NC1CCCCC1 | -0.406% | –
39 | CCOC(OCC)OCC | -6.68% | –
40 | COC(=O)NC(c1ccccc1)[C@]1(C(C)=O)CCCC1=O (stereo partly drawn) | 0.29% [at 12.8 µM] | –
41 | COC(=O)[C@H]1C[C@@H]1[C@H](NC(=O)Oc1ccc(F)cc1)c1ccccc1 | 2.79% | –
42 | C[C@]12CC[C@@H]3C(=CCc4cc(O)ccc43)[C@@H]1CCC2=O | 5.36% [at 21.6 µM] | –
43 | COC(=O)c1sc(NC(=O)COC(=O)C2CCC2)c(C(=O)OC)c1C | -10.4% | –
